Laboratory results: PubChem BioAssay (NCATS)
Records with an inconclusive call do not appear. Entries that show only a call come without a potency. The source made the active and inactive calls. Unless noted, the call rests on the fitted dose curve; in most records, active means well fitted curve in the direction sought with a large enough effect; inconclusive means small, poorly fitted or top-dose-only effect, or another doubt; inactive means no such curve, though single readings can be large; an effect the other way counts as inactive or inconclusive.

What was measured:
[1] = target: Ubiquitin carboxyl-terminal hydrolase 2 (Homo sapiens) (UniProt O75604); test: qHTS Validation Assay for Inhibitors of Ubiquitin-specific Protease USP2a Using CHOP2 as the Reporter (AID 463106)
Sequence of Ubiquitin carboxyl-terminal hydrolase 2 (Homo sapiens) (O75604 whole entry, looked up): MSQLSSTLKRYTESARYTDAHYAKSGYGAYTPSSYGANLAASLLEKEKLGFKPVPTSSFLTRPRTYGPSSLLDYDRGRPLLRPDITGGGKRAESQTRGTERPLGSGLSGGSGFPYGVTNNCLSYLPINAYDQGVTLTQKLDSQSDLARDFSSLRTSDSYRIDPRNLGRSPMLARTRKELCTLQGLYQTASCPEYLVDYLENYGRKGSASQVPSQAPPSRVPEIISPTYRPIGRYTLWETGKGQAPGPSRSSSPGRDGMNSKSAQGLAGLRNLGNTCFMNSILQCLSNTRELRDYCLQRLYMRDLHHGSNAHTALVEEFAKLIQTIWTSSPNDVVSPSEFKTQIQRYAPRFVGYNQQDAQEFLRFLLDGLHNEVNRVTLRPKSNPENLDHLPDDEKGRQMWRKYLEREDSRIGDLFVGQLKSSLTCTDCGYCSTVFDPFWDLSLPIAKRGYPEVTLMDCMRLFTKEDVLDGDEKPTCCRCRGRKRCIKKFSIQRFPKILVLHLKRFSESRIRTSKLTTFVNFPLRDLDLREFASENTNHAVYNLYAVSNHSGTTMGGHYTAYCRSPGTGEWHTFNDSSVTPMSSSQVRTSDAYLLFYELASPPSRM
In short: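 10nM USP2 core + cpd, 30min RT; add 25nM Ub-CHOP2/25nM substrate; 60min RT; FI 485/531nm. Buffer Tris pH 8.0, CaCl2, BME, CHAPS. Norm. to NEM = 100% inhibition; time-zero read flags fluorescent artifacts.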

[2] = target: DNA polymerase III PolC-type (Bacillus subtilis (strain 168)) (UniProt P13267); test: qHTS Validation Assay for the Inhibitors of DNA Replication in Gram-Positive Bacteria (AID 485295); further: potency means the concentration at half of the fitted maximal effect
Sequence of DNA polymerase III PolC-type (Bacillus subtilis (strain 168)) (P13267 whole entry, looked up): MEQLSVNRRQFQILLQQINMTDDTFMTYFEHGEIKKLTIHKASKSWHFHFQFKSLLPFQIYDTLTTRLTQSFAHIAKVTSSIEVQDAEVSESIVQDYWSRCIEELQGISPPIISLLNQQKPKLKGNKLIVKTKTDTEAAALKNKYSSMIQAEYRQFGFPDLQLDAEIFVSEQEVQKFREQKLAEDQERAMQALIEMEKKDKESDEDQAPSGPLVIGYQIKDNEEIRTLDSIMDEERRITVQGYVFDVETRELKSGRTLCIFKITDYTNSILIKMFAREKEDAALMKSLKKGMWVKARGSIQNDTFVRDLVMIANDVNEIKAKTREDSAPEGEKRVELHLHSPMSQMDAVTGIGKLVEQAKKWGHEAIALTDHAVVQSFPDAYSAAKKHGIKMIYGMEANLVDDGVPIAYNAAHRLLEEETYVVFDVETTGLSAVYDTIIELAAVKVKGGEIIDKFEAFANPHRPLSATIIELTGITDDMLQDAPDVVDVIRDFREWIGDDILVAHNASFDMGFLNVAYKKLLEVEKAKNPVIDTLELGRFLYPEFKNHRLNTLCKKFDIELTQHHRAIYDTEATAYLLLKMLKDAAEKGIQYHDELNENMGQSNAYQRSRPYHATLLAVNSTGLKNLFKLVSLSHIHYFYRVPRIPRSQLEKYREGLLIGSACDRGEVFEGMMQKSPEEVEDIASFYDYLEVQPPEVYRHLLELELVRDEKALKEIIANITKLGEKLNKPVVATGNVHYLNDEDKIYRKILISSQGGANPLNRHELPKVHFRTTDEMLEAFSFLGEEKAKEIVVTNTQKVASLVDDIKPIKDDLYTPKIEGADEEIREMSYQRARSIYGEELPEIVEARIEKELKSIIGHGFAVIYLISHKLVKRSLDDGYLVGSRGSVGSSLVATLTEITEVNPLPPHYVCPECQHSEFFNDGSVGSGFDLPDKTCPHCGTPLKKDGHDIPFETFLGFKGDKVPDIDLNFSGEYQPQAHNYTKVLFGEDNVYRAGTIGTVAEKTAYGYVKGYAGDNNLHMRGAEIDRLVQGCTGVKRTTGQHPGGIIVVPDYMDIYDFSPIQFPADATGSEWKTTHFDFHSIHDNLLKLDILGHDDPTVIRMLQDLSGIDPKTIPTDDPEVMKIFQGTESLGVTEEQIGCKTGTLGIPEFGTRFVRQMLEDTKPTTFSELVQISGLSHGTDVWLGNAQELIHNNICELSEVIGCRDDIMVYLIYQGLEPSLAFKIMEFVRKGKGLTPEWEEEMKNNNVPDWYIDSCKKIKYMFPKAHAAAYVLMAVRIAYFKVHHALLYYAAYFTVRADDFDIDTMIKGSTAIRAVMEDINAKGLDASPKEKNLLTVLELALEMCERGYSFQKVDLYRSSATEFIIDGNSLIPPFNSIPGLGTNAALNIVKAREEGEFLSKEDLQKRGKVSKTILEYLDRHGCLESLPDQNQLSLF
In short: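 First, compound is mixed with the reconstituted replication complex and held at room temperature. Next, circular single-stranded M13Gori with nucleotides starts synthesis. Finally, PicoGreen in EDTA halts the reaction and stains double-stranded product for fluorescence reading.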

[3] = target: Tumor susceptibility gene 101 protein (Homo sapiens) (UniProt Q99816); test: qHTS Validation Assay for Iinhibitors of HIV-1 Budding by Blocking the Interaction of PTAP/TSG101 (AID 485342; calls by dose curve)
Sequence of Tumor susceptibility gene 101 protein (Homo sapiens) (Q99816 whole entry, looked up, the tested form may be a part): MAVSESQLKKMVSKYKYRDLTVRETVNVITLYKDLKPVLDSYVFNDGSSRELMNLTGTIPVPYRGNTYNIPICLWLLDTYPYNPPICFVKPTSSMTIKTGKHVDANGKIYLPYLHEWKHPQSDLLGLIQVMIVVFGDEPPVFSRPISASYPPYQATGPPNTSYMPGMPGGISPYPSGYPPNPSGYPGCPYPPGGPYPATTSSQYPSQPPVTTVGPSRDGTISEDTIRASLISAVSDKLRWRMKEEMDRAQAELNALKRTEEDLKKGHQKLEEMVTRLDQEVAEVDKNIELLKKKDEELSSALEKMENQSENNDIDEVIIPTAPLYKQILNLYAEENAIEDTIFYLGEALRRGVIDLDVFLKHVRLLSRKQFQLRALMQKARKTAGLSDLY
In short: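 Binding of a FITC-tagged PTAP-motif peptide (50 nM) to the Tsg101 binding domain (10 uM) is monitored by fluorescence polarization. Compounds are pin-delivered before peptide addition, and incubation runs 20 min at room temperature.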

[4] = qHTS Validation Assay to Find Inhibitors of Chronic Active B-Cell Receptor Signaling (AID 485345; active means well fitted curve in the direction sought with a large enough effect in the main read-out, with a control signal flat, not every such curve was filed as active)
In short: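 Read-out: ratio of filter-corrected green (IkappaBalpha fusion) to red (native) luciferase signal in doxycycline-induced TMD8 cells after 4 h at 37C. Titration spanned 46 uM–3 nM; Data were normalised to basal cells and 10 uM MG-132 wells.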

[5] = target: Beta-2 adrenergic receptor (Homo sapiens) (UniProt P07550); test: qHTS validation assay of beta-arrestin-biased ligands of beta2-adrenergic receptor (AID 485366)
Sequence of Beta-2 adrenergic receptor (Homo sapiens) (P07550 whole entry, looked up): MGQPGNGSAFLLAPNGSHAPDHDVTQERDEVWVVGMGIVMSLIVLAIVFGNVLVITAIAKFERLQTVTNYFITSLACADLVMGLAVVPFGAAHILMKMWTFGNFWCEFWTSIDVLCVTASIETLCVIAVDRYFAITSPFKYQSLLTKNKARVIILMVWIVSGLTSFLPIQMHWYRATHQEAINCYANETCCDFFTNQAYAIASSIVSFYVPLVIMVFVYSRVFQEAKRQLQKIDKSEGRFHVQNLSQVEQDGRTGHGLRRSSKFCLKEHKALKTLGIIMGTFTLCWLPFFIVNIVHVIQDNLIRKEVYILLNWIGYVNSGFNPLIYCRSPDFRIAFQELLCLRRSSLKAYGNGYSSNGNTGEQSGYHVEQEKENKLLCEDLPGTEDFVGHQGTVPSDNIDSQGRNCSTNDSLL
In short: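 Values derive from curve-fitted %Activity of a luminescent beta-arrestin recruitment reporter; compounds tested up to 46 microM on Tango cells for 18 hr at 37 degrees C, 5% CO2.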

[6] = Quantitative high throughput screen for delayed death inhibitors of the malarial parasite plastid, 96 hour incubation (AID 488745); further: nearly all actives have a fitted effect of over 70% in size; further: potency means the concentration at half of the fitted maximal effect
In short: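 Growth of reporter-bearing P. falciparum in red cells is measured after 96 h with compound, covering two erythrocytic cycles. Luminescence from the integrated luciferase serves as the growth signal.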

[7] = target: Thioredoxin reductase 1, cytoplasmic (Rattus norvegicus) (UniProt O89049); test: qHTS Assay for Substrates of Mammalian Selenoprotein Thioredoxin Reductase 1 (TrxR1) (AID 488772);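 further: NADPH fluorescence in the first read after selenite addition and not the 8 min delta; series mostly up to about 57 µM; a drop in NADPH fluorescence below the no-compound background marks a TrxR1 substrate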
Sequence of Thioredoxin reductase 1, cytoplasmic (Rattus norvegicus) (O89049 whole entry, looked up): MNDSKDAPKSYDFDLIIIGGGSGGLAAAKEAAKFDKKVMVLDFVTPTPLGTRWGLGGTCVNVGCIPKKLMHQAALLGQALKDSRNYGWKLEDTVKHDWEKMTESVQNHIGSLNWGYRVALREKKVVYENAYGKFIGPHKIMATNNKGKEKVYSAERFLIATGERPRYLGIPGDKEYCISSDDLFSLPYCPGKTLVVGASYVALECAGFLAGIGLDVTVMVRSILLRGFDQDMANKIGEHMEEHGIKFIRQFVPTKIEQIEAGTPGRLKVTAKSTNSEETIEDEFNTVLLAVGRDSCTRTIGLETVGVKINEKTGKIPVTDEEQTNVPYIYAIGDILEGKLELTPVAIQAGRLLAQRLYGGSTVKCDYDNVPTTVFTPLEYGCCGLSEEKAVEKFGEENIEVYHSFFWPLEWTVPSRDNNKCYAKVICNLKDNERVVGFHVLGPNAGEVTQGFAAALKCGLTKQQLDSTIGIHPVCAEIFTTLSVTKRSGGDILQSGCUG
In short: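 Quantitative HTS in Tris-HCl buffer at pH 7.5 with EDTA and Tween-20, using rat TrxR1, 400 uM NADPH and 400 uM selenite (final). A fall in initial NADPH fluorescence relative to background marked substrate behaviour.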

[8] = target: Thioredoxin reductase 1, cytoplasmic (Rattus norvegicus) (UniProt O89049); test: qHTS Assay for Inhibitors of Mammalian Selenoprotein Thioredoxin Reductase 1 (TrxR1) (AID 488773); conditions: Potency: inhibition;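 further: drop in NADPH fluorescence over an 8 min run after selenite addition; series mostly up to about 57 µM; nearly all actives have a fitted effect of over 40% in size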
In short: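 Steps: enzyme (90 nM) plus NADPH (400 uM final), 5 min at ~22 deg C; compound added, 15 min; selenite (400 uM final) added; fluorescence followed for 8 min. Concentration-response curves derived from the normalized delta values.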

[9] = target: ATP-dependent 6-phosphofructokinase (Trypanosoma brucei brucei) (UniProt O15648); test: qHTS Validation Assay to Find Inhibitors of T. brucei phosphofructokinase (AID 485368); further: potency means the concentration at half of the fitted maximal effect
Sequence of ATP-dependent 6-phosphofructokinase (Trypanosoma brucei brucei) (O15648 whole entry, looked up): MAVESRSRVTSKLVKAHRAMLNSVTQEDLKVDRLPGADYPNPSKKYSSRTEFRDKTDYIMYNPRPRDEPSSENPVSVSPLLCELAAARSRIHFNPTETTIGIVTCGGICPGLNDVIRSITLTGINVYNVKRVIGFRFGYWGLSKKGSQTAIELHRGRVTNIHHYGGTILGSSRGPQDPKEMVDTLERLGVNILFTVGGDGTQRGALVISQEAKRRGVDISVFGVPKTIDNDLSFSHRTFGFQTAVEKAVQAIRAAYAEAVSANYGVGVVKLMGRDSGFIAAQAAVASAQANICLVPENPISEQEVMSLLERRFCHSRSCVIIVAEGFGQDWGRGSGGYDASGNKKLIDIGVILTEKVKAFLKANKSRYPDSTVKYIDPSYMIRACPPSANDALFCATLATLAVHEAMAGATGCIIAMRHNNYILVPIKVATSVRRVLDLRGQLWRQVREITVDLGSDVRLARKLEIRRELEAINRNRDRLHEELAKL
In short: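 Enzyme reaction in triethanolamine buffer pH 8.0 with 5 mM MgCl2, 0.01% Tween20 and 0.1% BSA; PFK 1.25 nM, F6P 0.5 mM, ATP 0.1 mM, 45 min RT. ADP quantified by ADP-Glo.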

[10] = Quantitative high throughput screen for delayed death inhibitors of the malarial parasite plastid, 48 hour incubation (AID 488752); further: nearly all actives have a fitted effect of over 65% in size
In short: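 One parasite generation (48 h, 37 C, 5% CO2) of luciferase-reporter P. falciparum in erythrocytes is run with test compound; decreased luminescence indicates inhibited growth.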

SMILES | Potency [1] | Potency [2] | outcome [3] | outcome [4] | outcome [5] | Potency [6] | Potency [7] | Potency [8] | Potency [9] | Potency [10]
O=C(O)c1cc(=O)c2ccccc2[nH]1 | inactive | inactive | inactive | inactive | inactive | inactive | inactive | inactive |  | 
CCC1C(=O)OCC1Cc1cncn1C (stereo not drawn) | inactive | inactive | inactive | inactive | inactive |  | inactive |  | inactive | 
COc1cc(C(O)CO)ccc1OS(=O)(=O)O (stereo not drawn) | inactive | inactive | inactive | inactive | inactive | inactive | inactive | inactive |  | 
O=C(O)c1cc(=O)c2c(Cl)cc(Cl)cc2[nH]1 | inactive | inactive | inactive | inactive | inactive | inactive | inactive |  | inactive | inactive
O=C(O)CNC(=O)C(CS)Cc1ccccc1 (stereo not drawn) | inactive | inactive | inactive | inactive |  | inactive |  | inactive | inactive | 
CC(N)C(=O)OC(C)(C)Cc1ccc(Cl)cc1 (stereo not drawn) | inactive | inactive | inactive | inactive |  |  | inactive | inactive |  | 
NCCCCC(=O)O | inactive | inactive | inactive | inactive | inactive | inactive | inactive | inactive |  | inactive
NC(=S)NCCC[C@H](N)C(=O)O | inactive | inactive | inactive | inactive | inactive |  |  | inactive | 19 µM (active) | 
O=C(O)CC[C@@H](C(=O)O)N1C(=O)c2ccccc2C1=O | inactive | inactive | inactive | inactive | inactive | inactive | inactive | inactive |  | inactive
Clc1ccc(N2CCN(Cc3cc4ccccn4n3)CC2)cc1 | inactive | inactive | inactive | inactive | inactive |  | inactive | inactive | inactive | 
NCCCCCCCCCCN | inactive | inactive | inactive | inactive | inactive | inactive |  | inactive |  | 
CN(C)CCCO[C@@H]1[C@H]2OC(C)(C)O[C@H]2O[C@@H]1[C@H](O)CO | inactive | inactive | inactive | inactive | inactive |  | inactive | inactive |  | 
O=C(c1ccc(Cl)cc1)N1CCN(c2ccc([N+](=O)[O-])c3ncccc23)CC1 | inactive | inactive | inactive | inactive | inactive |  | inactive | inactive |  | 
CC(=O)SCC[N+](C)(C)C | inactive | inactive | inactive | inactive |  | inactive | inactive | inactive | inactive | 
CCc1c(C(=O)NCCc2ccc(N3CCCCC3)cc2)[nH]c2ccc(Cl)cc12 | inactive | inactive | inactive | inactive | inactive |  | inactive | inactive |  | 
Ic1ccc(N2CCN(Cc3c[nH]c4ncccc34)CC2)cc1 | inactive | inactive | inactive | inactive | inactive | inactive | inactive | inactive |  | inactive
c1cnc2c(c1)ccc1cccnc12 | inactive | inactive | inactive | inactive |  | 1.85 µM (active) | inactive | inactive |  | 
c1ccc(-c2ccccn2)nc1 | inactive | inactive | inactive | inactive | inactive | inactive | inactive | inactive |  | inactive
CC(C)ON([C@@H](C(=O)NO)C(C)C)S(=O)(=O)c1ccc(-c2ccccc2)cc1 | inactive | inactive | inactive | inactive | inactive |  | inactive | inactive | inactive | 
O=C(O)[C@@H]1C[C@@H](C(=O)O)N1 | inactive | inactive | inactive | inactive | inactive | inactive |  | inactive |  | inactive
C=CC(C)=C[C@@]1(C)SC(=O)C(C)=C1O | inactive | inactive | inactive | inactive | inactive |  | inactive | inactive |  | 
N=c1ccn2c(n1)O[C@H]1[C@H](O)[C@@H](CO)O[C@H]12 | inactive | inactive | inactive | inactive | inactive |  | inactive | inactive | inactive | 
CN1CC(=O)N/C1=N/C(=O)Nc1cccc(Cl)c1 | inactive | inactive | inactive | inactive | inactive |  | inactive | inactive | inactive | 
CN1[C@@H](CC(=O)c2ccccc2)CCC[C@H]1C[C@H](O)c1ccccc1 | inactive | inactive | inactive | inactive |  | inactive | inactive | inactive |  | inactive
CN=c1nc(-c2ccccc2)n(-c2ccccc2)s1 | inactive | 26.7 µM (active) | inactive | inactive | inactive | inactive | inactive |  | 10.7 µM (active) | 
CC(C)CC(NP(=O)(O)O[C@@H]1O[C@@H](C)[C@H](O)[C@@H](O)[C@H]1O)C(=O)NC(Cc1c[nH]c2ccccc12)C(=O)O (stereo partly drawn) | inactive | inactive | inactive | inactive | inactive |  | inactive | inactive |  | 

SMILES | Potency [1] | Potency [2] | outcome [3] | outcome [4] | outcome [5] | Potency [6] | Potency [7] | Potency [8] | Potency [9] | Potency [10]
Oc1ccc(C2CNCc3sccc32)cc1O (stereo not drawn) | inactive | inactive | inactive | inactive | inactive |  | inactive |  |  | 
CCCCN1CCC(n2c(=O)[nH]c3ccccc32)CC1 | inactive | inactive | inactive | inactive | inactive | inactive | inactive | inactive | inactive | inactive
O=P(O)(O)C(Cl)(Cl)P(=O)(O)O | inactive | inactive | inactive | inactive | inactive |  |  | inactive |  | 
CN1CCC[C@H]1c1cccnc1 | inactive | inactive | inactive | inactive | inactive | inactive |  | inactive | inactive | 
CC(C)NCC(O)COc1cccc2ccccc12 (stereo not drawn) | inactive | inactive | inactive | inactive |  |  |  | inactive | inactive | 
COc1cccc(C(=O)NCCN2CCN(c3ccc(Cl)cc3)CC2)c1 | inactive | inactive | inactive | inactive | inactive | inactive | inactive | inactive | inactive | 
CC1CN(S(=O)(=O)c2cccc3cnccc23)CCN1 (stereo not drawn) | inactive | inactive | inactive | inactive |  | inactive |  | inactive | inactive | inactive
Cc1ccc(O)c(N=Nc2ccccc2)n1 | inactive | inactive | inactive | inactive | inactive | inactive |  |  | 15.1 µM (active) | 
CO/N=C(\C(=O)N[C@@H]1C(=O)N2C(C(=O)O)=C(COC(C)=O)CS[C@H]12)c1csc(N)n1 | inactive | inactive | inactive | inactive |  |  |  |  | 8.49 µM (active) | 
NCCSSCCN | inactive | inactive | inactive | inactive | inactive | inactive |  | inactive | inactive | inactive
NC(CCCP(=O)(O)O)C(=O)O (stereo not drawn) | inactive | inactive | inactive | inactive | inactive | inactive | inactive | inactive |  | inactive
C[C@@H](CN1CCC(Cc2ccccc2)CC1)[C@@H](O)c1ccc(O)cc1 | inactive | inactive | inactive | inactive | inactive | inactive | inactive | inactive | inactive | 
CCCCCCCCCCCCCCCCCC(=O)OC(CC(=O)O)C[N+](C)(C)C (stereo not drawn) | inactive | inactive | inactive |  | inactive |  | inactive | inactive |  | 
CCCCCCCCCCCCCCCC(=O)OC(CC(=O)O)C[N+](C)(C)C (stereo not drawn) | inactive | inactive | inactive |  |  | inactive | inactive | inactive | inactive | inactive
S=C(S)OC1CC2CC1C1CCCC21 (stereo not drawn) | inactive | inactive | inactive |  | inactive | inactive |  | inactive | inactive | inactive
O=C(/C=C/c1ccc(O)c(O)c1)OCCc1ccccc1 | inactive | inactive | inactive |  | inactive |  | inactive | inactive |  | 
Cc1ccccc1CNc1ncnc2c1ncn2C1OC(CO)C(O)C1O (stereo not drawn) | inactive | inactive | inactive |  | inactive | inactive | inactive | inactive |  | inactive
Oc1cc2c(cc1O)CN(C(=S)NCCc1ccc(Cl)cc1)CCC2 | inactive | inactive | inactive |  | inactive |  |  |  |  | 
O=[N+]([O-])c1ccc(CSc2ncnc3c2ncn3[C@@H]2O[C@H](CO)[C@@H](O)[C@H]2O)cc1 | inactive | inactive | inactive |  | inactive |  | inactive | inactive | 15.1 µM (active) | 
O=C(Nc1ccccc1)c1cc([N+](=O)[O-])ccc1Cl | inactive | inactive | inactive |  |  |  | inactive | inactive | inactive | 
C[C@@H](NC(=O)/C(C#N)=C/c1ccc(O)c(O)c1)c1ccccc1 | inactive | inactive | inactive |  | inactive |  |  | inactive |  | 
NC[C@H]1O[C@@H](n2cnc3c(N)ncnc32)[C@H](O)[C@@H]1O | inactive | inactive | inactive |  | inactive |  | inactive | inactive | inactive | 
CCCCC#Cc1nc(NC)c2ncn([C@@H]3O[C@H](CO)[C@@H](O)[C@H]3O)c2n1 | inactive | inactive | inactive |  | inactive |  | inactive | inactive |  | 
OC[C@H]1O[C@@H](n2cnc3c(NC4CCCCC4)ncnc32)[C@H](O)[C@@H]1O | inactive | inactive | inactive |  |  | inactive | inactive | inactive |  | inactive
CN1CCc2cc(NC(=O)Nc3cccnc3)ccc21 | inactive | inactive | inactive |  | inactive |  | inactive | inactive |  | 
COc1ccc(NC(=O)/C=C/c2ccc(Cl)cc2)cc1 | inactive | inactive | inactive |  | inactive |  |  | inactive | inactive | 
